Test results as given in PubChem BioAssay (NCATS).
Several values for one entry are separate records, joined by “and”; a condition that tells them apart may be missing. Equal values may be shown once. Results filed as inconclusive are left out. Activity calls are given as the source filed them. Unless noted, calls come from the whole dose curve; as a rule, active = well fitted curve in either direction with a large enough effect (not every such curve was filed as active); inconclusive = small, poorly fitted or top-dose-only effect, or another doubt; inactive = flat fitted curve, though single readings scatter.

Legend:
[1] = AP1 Signaling Pathway (AID 357); settings: ME-180 AP-1-bla reporter, EGF-induced, beta-lactamase ratio, 5 h; note: % is set by controls: 0 for no effect and ±100 for the full control effect
In short: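 ME-180 cells with beta-lactamase reporter under AP-1 response element, stimulated with EC50 EGF; compounds tested in titration series, 5 h at 37 °C. CCF4 substrate added 2.5 h at room temperature; 460/530 nm emission ratio gave %activity and AC50.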

[2] = molecular target: Cytochrome P450 1A2 (Homo sapiens) (UniProt P05177); test: p450-cyp1a2 (AID 410; calls by dose curve; note: potency is the fitted concentration of half-maximal effect;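 for activity change, negative = inhibition: -100% = full effect of reference inhibitor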); settings: recombinant CYP1A2, luciferin-ME demethylation, luminescence; series mostly up to 57 µM
Cytochrome P450 1A2 (Homo sapiens), sequence (P05177 whole entry, looked up): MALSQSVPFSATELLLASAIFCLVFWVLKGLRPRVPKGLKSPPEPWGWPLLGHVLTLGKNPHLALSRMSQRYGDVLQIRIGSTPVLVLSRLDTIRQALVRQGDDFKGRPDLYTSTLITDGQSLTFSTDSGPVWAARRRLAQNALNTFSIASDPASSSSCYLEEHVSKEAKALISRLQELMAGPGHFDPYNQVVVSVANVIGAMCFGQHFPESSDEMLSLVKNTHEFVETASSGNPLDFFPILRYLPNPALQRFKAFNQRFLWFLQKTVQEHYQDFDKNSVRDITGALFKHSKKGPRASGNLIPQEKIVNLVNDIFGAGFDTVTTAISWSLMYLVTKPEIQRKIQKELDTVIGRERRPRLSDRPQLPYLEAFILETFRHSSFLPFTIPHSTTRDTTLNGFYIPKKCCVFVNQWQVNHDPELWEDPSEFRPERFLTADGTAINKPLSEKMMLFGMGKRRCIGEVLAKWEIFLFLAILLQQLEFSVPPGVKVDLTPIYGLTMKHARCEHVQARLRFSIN
In short: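 O-Demethylation of luciferin 6' methyl ether by human CYP1A2 is monitored as luciferase luminescence. Substrate sits at Km (100uM); enzyme is 20nM. Values are scaled to 57 uM furafylline as maximal inhibition.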

[3] = NFAT Signaling Pathway (AID 444); settings: Jurkat NFAT-bla M1, carbachol, beta-lactamase ratio, 5 h;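 note: carbachol stimulus at about its EC50 of 1 µM final; % is set by controls: 0 for no effect and ±100 for the full control effect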
In short: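 Read-out: CCF4 FRET ratio (460 nm/530 nm) after 1 h RT dye loading, used for %activity and AC50 from titration series. Cells: Jurkat NFAT-β-lactamase/M1 line, treated with compound plus 1 uM carbachol for 5 h, 37 °C.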

[4] = Stat Signaling Pathway (AID 446); settings: ME-180 (cervical carcinoma) SIE beta-lactamase reporter, IL-6 stimulated, 5 h;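 note: ME-180 cervical cancer cells given 40 pM IL-6 alongside compound; SIE-controlled beta-lactamase reporter measured as 460/530 nm FRET emission ratio; % is set by controls: 0 for no effect and ±100 for the full control effect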
In short: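 Compound effects on IL-6-induced STAT reporter activity were measured in ME-180 cells. After overnight culture, cells were co-treated with 40 pM IL-6 for 5 hrs before beta-lactamase substrate loading at room temperature.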

[5] = molecular target: Mitogen-activated protein kinase 10 (Mus musculus) (UniProt Q61831); test: JNK3 AlphaScreen Assay (AID 530); settings: JNK3 lysate, c-Jun phosphorylation; series mostly up to 57.1 µM;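 note: kinase came from lysate of stimulated human HepG2 cells; signal reports phosphorylation of biotinylated GST-cJun 1-79 at Ser73 with 10 µM ATP; % is set by controls: 0 for no effect and ±100 for the full control effect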
In short: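 qHTS titrations with 15 min compound pre-incubation before adding ATP (10 uM final). Read-out: AlphaScreen of Ser73-phosphorylated biotin-GST-cJun using HepG2 lysate JNK3 activated by IL-1β and TNFα.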

[6] = molecular target: 3',5'-cyclic-AMP phosphodiesterase 4B (Homo sapiens) (UniProt Q07343); test: qHTS Assay for Inhibitors of PDE-IV (AID 607; active = well fitted activation curve with a large enough effect in the main read-out, with a control signal flat, not every such curve was filed as active; note: % of control where 0% means no effect); settings: HEK293 ACTOne CNG channel cells, membrane potential fluorescence; series mostly up to 22.9 µM
3',5'-cyclic-AMP phosphodiesterase 4B (Homo sapiens), sequence (Q07343 whole entry, looked up): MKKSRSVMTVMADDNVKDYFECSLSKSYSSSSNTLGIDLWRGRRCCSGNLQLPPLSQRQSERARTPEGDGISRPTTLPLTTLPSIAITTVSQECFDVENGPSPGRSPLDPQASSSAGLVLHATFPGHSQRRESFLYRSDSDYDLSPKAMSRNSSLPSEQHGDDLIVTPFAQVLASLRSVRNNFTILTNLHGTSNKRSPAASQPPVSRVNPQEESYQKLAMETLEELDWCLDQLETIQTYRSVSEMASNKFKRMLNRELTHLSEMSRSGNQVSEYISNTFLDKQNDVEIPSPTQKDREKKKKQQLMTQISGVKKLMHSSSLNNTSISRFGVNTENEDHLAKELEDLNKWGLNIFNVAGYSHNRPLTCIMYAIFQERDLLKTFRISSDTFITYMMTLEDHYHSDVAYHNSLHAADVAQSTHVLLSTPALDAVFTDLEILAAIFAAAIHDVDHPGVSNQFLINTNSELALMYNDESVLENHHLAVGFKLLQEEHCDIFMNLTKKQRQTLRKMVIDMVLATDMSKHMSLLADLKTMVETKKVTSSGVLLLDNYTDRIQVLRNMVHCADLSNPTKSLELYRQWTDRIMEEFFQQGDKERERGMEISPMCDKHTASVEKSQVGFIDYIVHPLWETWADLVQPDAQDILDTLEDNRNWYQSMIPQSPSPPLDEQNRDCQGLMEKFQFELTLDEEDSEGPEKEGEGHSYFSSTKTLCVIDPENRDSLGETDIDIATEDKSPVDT
In short: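 ACTOne HEK293 cells carry a modified cAMP-gated CNG channel and express endogenous PDE4; plated 1000 cells/well, compounds up to 22.9 uM final. Membrane-potential dye fluorescence (ex 535/em 590) was read; parental cells received 10 uM forskolin + 100 uM RO 20-1724.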

[7] = molecular target: Pyruvate kinase (Leishmania mexicana) (UniProt Q27686); test: qHTS Validation Assay for Inhibitors of Leishmania Mexicana Pyruvate Kinase (AID 945; active = well fitted curve in the direction sought with a large enough effect; an effect the other way counts as inactive or inconclusive;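 note: 0% = DMSO only neutral control wells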); settings: purified L. mexicana pyruvate kinase, enzyme activity, E451W mutant enzyme; series mostly up to 57.5 µM
Pyruvate kinase (Leishmania mexicana), sequence (Q27686 2-499 E452W): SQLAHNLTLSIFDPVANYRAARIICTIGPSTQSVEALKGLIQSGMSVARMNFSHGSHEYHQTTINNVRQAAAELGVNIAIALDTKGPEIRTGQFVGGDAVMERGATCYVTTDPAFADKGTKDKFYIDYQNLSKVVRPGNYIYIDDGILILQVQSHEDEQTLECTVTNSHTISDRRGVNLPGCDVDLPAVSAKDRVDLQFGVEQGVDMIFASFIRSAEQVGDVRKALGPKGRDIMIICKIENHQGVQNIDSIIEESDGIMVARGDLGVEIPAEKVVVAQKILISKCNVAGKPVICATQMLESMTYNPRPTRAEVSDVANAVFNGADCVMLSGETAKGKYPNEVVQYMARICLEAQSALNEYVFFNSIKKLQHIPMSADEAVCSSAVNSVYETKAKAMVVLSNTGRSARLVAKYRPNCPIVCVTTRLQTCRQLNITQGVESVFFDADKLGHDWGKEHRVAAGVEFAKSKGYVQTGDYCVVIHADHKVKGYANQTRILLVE
In short: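 An endpoint luciferase assay: 0.2 nM LmPYK E451W turns over 0.5 mM PEP with 0.1 mM ADP for 1 h at room temperature, pH 7.2, before PKLight addition. Values are normalized to DMSO-only wells.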

[8] = molecular target: Pyruvate kinase PKM (Homo sapiens) (UniProt P14618); test: qHTS Assay for Activators of Human Muscle Pyruvate Kinase (AID 954; active = well fitted curve in the direction sought with a large enough effect, not every such curve was filed as active;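 note: 0% = uninhibited enzyme and -100% = no enzyme or full thiadiazolimine inhibition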); settings: purified human muscle pyruvate kinase, luciferase-coupled luminescence, 1 h; series mostly up to 57.5 µM
Pyruvate kinase PKM (Homo sapiens), sequence (P14618 whole entry, looked up): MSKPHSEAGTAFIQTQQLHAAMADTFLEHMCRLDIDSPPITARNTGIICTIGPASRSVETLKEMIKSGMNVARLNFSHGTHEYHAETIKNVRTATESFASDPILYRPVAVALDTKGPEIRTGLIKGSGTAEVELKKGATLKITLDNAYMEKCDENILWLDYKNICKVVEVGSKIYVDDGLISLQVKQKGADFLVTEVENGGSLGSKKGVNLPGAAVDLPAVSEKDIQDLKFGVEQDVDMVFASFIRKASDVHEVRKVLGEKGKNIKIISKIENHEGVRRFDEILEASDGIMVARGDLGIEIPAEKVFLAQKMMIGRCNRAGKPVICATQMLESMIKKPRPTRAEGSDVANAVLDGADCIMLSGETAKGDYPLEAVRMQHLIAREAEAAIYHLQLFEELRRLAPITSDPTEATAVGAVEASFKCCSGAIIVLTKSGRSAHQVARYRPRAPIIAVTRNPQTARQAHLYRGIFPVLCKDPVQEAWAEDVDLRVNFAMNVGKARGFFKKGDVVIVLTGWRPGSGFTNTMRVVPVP
In short: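 A coupled luminescent readout tracked ATP made from ADP by purified PKM2. Final conditions included 0.1 nM enzyme, PEP and ADP at 0.5 and 0.1 mM, pH 7.2 imidazole buffer with BSA, and a one-hour room-temperature reaction.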

[9] = molecular target: Alpha-galactosidase A (Homo sapiens) (UniProt P06280); test: Counterscreen for Glucocerebrosidase Inhibitors: qHTS Assay for Human alpha-Galactosidase at pH 4.5 (AID 992; active = well fitted curve in the direction sought with a large enough effect; an effect the other way counts as inactive or inconclusive; note: 0% is about no effect); settings: purified enzyme, fluorogenic substrate; series mostly up to 76.9 µM
Alpha-galactosidase A (Homo sapiens), sequence (P06280 whole entry, looked up): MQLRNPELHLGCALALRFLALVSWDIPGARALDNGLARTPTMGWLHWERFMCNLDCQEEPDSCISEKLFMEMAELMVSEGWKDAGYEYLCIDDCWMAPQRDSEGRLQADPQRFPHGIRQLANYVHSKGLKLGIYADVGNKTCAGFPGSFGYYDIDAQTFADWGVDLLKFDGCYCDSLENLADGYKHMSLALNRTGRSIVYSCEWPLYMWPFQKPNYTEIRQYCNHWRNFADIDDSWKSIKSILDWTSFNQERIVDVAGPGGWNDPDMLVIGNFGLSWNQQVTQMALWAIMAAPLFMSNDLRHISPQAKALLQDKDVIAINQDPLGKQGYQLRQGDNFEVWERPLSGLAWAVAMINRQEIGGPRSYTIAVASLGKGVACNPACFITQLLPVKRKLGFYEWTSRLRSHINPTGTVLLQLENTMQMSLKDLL
In short: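 Citrate buffer pH 4.5, Tween-20 0.005%. Enzyme 2 nM, substrate 80 uM, 20 min RT. Stop pH 10. Fluorescence Ex 365/Em 440. AC50 by Hill fit.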

[10] = molecular target: alpha-glucosidase (Oryza sativa, rice) (UniProt Q653V4); test: Counterscreen for Glucocerebrosidase Inhibitors: qHTS Assay for Rice alpha-Glucosidase at pH 5.0 (AID 997; active = well fitted curve in the direction sought with a large enough effect; an effect the other way counts as inactive or inconclusive;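 note: 0% = full activity with enzyme and -100% = basal without enzyme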); settings: rice alpha-glucosidase enzyme activity; series mostly up to 76.9 µM
In short: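 Endpoint fluorogenic assay at pH 5.0: compounds (0.7 nM to 77 uM) titrated against 4 nM rice enzyme and 400 uM 4-MU-alpha-glucoside for 20 min at room temperature; NaOH/glycine stop, read ex 365/em 440 nm, Hill-fitted AC50.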

[11] = qHTS Assay for Lipid Storage Modulators (AID 1519; calls by dose curve); settings: Drosophila S3 cells, BODIPY lipid droplet/cell ratio, laser cytometry, cells loaded with oleic acid; for activity change, negative = inhibition: at 25.7 µM (top of the series)
In short: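 Cells seeded at 5,000 per well were treated with compounds over a concentration series and loaded with oleic acid (400 uM, as added). Lipid droplet fluorescence (488 nm excitation, 500-530 nm channel) was read by laser-scanning cytometry and normalized to 20 uM Triacsin C.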

[12] = molecular target: Ubiquitin carboxyl-terminal hydrolase 1 (Homo sapiens) (UniProt O94782); test: Inhibitors of USP1/UAF1: Pilot qHTS (AID 504865; active = well fitted curve in the direction sought with a large enough effect; an effect the other way counts as inactive or inconclusive;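 note: rhodamine fluorescence freed from ubiquitin-rhodamine substrate followed over time; top concentration of the series differs between compounds; % is set by controls: 0 for no effect and ±100 for the full control effect; nearly all actives have a fitted effect of over 35% in size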); settings: purified USP1/UAF1, Ub-rhodamine cleavage fluorescence; series mostly up to 54.9 µM
Ubiquitin carboxyl-terminal hydrolase 1 (Homo sapiens), sequence (O94782 whole entry, looked up): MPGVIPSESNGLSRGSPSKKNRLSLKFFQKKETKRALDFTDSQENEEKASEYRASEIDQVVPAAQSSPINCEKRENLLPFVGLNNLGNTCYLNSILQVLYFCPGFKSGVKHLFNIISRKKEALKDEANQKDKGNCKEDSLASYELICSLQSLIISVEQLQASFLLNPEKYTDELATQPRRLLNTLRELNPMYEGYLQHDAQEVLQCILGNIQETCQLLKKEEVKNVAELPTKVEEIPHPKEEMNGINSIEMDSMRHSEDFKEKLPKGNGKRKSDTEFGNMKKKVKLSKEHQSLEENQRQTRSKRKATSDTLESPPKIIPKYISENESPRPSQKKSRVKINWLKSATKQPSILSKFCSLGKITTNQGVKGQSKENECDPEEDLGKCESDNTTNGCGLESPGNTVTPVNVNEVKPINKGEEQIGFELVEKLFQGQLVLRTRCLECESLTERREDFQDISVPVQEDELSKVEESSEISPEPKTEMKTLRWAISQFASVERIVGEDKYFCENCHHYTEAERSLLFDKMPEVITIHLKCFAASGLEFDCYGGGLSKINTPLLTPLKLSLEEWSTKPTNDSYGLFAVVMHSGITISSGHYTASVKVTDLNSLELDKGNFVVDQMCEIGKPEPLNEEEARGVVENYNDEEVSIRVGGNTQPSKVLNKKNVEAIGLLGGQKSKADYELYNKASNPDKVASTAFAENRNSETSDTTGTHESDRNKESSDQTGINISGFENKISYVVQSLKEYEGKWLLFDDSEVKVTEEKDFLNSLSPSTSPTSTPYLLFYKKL
In short: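 Deubiquitinase activity followed as kinetic rhodamine fluorescence release from 150 nM Ub-Rho. 1 nM USP1/UAF1 with compound, after 15 min room-temperature preincubation, in HEPES pH 7.8 buffer containing TCEP, EDTA, BSA and Tween-20.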

[13] = molecular target: Glucocorticoid receptor (Homo sapiens) (UniProt P04150); test: GR-GFP Redistribution (AID 450;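 active = compounds whose dose series gives a full or clear partial fitted curve of increased nuclear translocation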; note: potency is the fitted concentration of half-maximal effect); settings: U2OS GR-GFP nuclear translocation, laser cytometry, 2 h
Glucocorticoid receptor (Homo sapiens), sequence (P04150 whole entry, looked up, the tested form may be a part): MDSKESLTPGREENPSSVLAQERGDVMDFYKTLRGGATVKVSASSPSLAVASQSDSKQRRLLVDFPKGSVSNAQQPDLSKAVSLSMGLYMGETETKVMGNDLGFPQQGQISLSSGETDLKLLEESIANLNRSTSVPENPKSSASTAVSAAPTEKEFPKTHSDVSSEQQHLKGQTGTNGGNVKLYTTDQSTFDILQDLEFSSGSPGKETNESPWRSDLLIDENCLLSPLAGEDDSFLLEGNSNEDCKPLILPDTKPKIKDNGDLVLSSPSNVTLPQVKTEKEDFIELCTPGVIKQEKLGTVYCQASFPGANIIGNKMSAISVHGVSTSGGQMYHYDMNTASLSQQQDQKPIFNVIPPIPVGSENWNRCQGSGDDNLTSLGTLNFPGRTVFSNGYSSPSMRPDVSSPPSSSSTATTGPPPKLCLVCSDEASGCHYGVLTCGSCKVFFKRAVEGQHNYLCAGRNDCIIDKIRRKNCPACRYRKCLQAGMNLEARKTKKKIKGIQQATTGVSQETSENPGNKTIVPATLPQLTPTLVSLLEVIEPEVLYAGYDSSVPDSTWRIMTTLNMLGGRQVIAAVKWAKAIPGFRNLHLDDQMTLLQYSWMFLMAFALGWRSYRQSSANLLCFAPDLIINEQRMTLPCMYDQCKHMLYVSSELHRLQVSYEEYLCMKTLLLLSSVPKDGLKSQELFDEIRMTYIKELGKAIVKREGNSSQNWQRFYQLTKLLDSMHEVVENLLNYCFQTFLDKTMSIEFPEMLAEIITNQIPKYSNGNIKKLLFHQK

[14] = molecular target: Glucocorticoid receptor (Homo sapiens) (UniProt P04150); test: GR-EFC Redistribution (AID 451; calls by dose curve; note: potency is the fitted concentration of half-maximal effect); settings: CHO-K1 GR-EFC translocation, beta-gal luminescence, 2 h
In short: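 Translocation of GR-ED fusion to nuclear EA restores b-gal, read by luminescence after 1 h room-temperature detection. Engineered CHO-K1 biosensor cells, 1,000/well, exposed 2 h at 37 C to titrations up to 46 uM final.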

[15] = molecular target: ATP-dependent 6-phosphofructokinase (Trypanosoma brucei brucei) (UniProt O15648); test: qHTS Assay to Find Inhibitors of T. brucei phosphofructokinase: hit validation (AID 492961; active = well fitted curve in the direction sought with a large enough effect; an effect the other way counts as inactive or inconclusive); settings: T. brucei PFK, ADP-Glo luminescence; series mostly up to 24.3 µM
In short: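 ADP-Glo luminescence read-out of ADP formed by 1.25 nM PFK from 0.1 mM ATP and 0.5 mM F6P (TEA pH 8.0, 45 min, RT). Compounds titrated; activity normalized to no-enzyme and full-enzyme controls.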

[16] = molecular target: Luciferin 4-monooxygenase (Photinus pyralis) (UniProt P08659); test: Biochemical firefly luciferase enzyme assay for NPC (AID 624030; active = well fitted curve in the direction sought with a large enough effect; an effect the other way counts as inactive or inconclusive;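 note: purified P. pyralis luciferase at 10 nM with luciferin and ATP substrate; 0% = DMSO and -100% = full luciferase inhibition by PTC124 control; nearly all actives have a fitted effect of over 70% in size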); settings: purified P. pyralis luciferase, luminescence, 5 min; series mostly up to 58.6 µM
Luciferin 4-monooxygenase (Photinus pyralis), sequence (P08659 whole entry, looked up): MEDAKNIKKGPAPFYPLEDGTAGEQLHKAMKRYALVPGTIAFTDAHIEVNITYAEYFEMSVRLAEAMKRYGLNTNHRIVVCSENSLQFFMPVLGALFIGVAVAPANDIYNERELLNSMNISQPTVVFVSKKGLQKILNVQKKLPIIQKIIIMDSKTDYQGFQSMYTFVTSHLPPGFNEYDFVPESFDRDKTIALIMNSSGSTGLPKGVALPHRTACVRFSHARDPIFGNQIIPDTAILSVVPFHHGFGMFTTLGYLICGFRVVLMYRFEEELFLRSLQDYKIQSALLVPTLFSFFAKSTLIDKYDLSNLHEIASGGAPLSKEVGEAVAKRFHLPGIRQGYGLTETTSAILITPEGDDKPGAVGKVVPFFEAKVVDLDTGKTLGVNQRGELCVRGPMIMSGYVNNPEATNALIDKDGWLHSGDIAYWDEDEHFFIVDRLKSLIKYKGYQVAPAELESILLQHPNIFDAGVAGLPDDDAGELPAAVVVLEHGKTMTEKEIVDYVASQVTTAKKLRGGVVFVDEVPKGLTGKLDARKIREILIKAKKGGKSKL
In short: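 Direct inhibition of firefly luciferase enzyme (10 nM final, 50 mM Tris Acetate) assessed by luminescence within 5 minutes. Percent activity scaled between DMSO and PTC124 positive control, with concentration-effect curves classified by fit quality and response.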

[17] = qHTS profiling for inhibitors of Plasmodium falciparum proliferation (AID 504749; active = well fitted curve in the direction sought with a large enough effect; an effect the other way counts as inactive or inconclusive;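 note: 0% = DMSO vehicle and full inhibition = artemisinin control; nearly all actives have a fitted effect of over 60% in size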); settings: P. falciparum in erythrocytes, SYBR Green DNA, 72 h, at 28.7 µM (top of the series)
In short: (§1)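 SYBR Green fluorescence of parasite DNA, read after lysis and overnight dark incubation, measured growth over 72 h in erythrocyte culture at 0.3% parasitemia and 2.5% hematocrit. Data normalised to DMSO and 0.29 uM artemisinin, with plate-drift correction.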

AS120 = test: as above; settings: P. falciparum in erythrocytes, SYBR Green DNA, 72 h; series mostly up to 28.7 µM
In short: as §1

CP250 = test: as above; settings: P. falciparum in erythrocytes, SYBR Green DNA, 72 h; series mostly up to 12.8 µM
In short: as §1

[18] = measured here: cell count channel max response
[19] = measured here: lipid channel max response

Cc1cccc(C)c1OC[C@H](C)N
inactive: activity change, negative = inhibition ([1]; at 17.2 µM (top of the series)) 5.64% | activity change, negative = inhibition ([1]; at 38 µM (top of the series)) 1.06% | activity change, negative = inhibition ([3]; at 17.2 µM (top of the series)) 1.67% | activity change, negative = inhibition ([3]; at 38 µM (top of the series)) 15.4% | activity, negative = inhibition ([4]; at 17.2 µM (top of the series)) 3.2% | activity, negative = inhibition ([4]; at 38 µM (top of the series)) -14.2% | Potency [5] | Potency [6] | outcome [7] | outcome [8] | outcome [9] | outcome [10] | activity change, negative = inhibition [11] -0.862% | Potency [12]
active: Potency [2] 2.51 µM and 398 nM
-4.34%: max response [11, 18]
-6.28%: max response [11, 19]

CC(=O)OCC1=C(C(=O)O)N2C(=O)[C@@H](NC(=O)Cc3cccs3)[C@@H]2SC1
inactive: activity change, negative = inhibition ([1]; at 17.2 µM (top of the series)) 7.41% | activity change, negative = inhibition ([1]; at 38 µM (top of the series)) -2.48% | Potency [2] | activity change, negative = inhibition ([3]; at 17.2 µM (top of the series)) -11.2% | activity change, negative = inhibition ([3]; at 38 µM (top of the series)) 3.89% | activity, negative = inhibition ([4]; at 17.2 µM (top of the series)) -1.09% | activity, negative = inhibition ([4]; at 38 µM (top of the series)) -3.08% | Potency [13] > 46 µM and > 20.6 µM | Potency [14] > 46 µM and > 20.6 µM | Potency [5] | outcome [7] | outcome [8] | outcome [9] | outcome [10] | activity change, negative = inhibition [11] -1.63%
-18.6%: max response [11, 19]
-17.3%: max response [11, 18]

N[C@H](C(=O)N[C@@H]1C(=O)N2C(C(=O)O)=C(Cl)CS[C@@H]12)c1ccccc1
-3.03% and 9.1%: max response [11, 19]
inactive: activity change, negative = inhibition ([1]; at 17.2 µM (top of the series)) 6.26% and -9.38% | activity change, negative = inhibition ([1]; at 38 µM (top of the series)) -4.53% | Potency [2] | activity change, negative = inhibition ([3]; at 17.2 µM (top of the series)) -10.5% and 0.734% | activity change, negative = inhibition ([3]; at 38 µM (top of the series)) 5.52% | activity, negative = inhibition ([4]; at 17.2 µM (top of the series)) -10.4% and 2.37% | activity, negative = inhibition ([4]; at 38 µM (top of the series)) 22.7% | Potency [13] > 46 µM and > 20.6 µM | Potency [14] > 46 µM and > 20.6 µM | Potency [5] | Potency [6] | outcome [7] | outcome [8] | outcome [9] | outcome [10] | activity change, negative = inhibition [11] -0.721% and -1.78% | Potency [12]
-2.76% and 11.1%: max response [11, 18]

CC(C)(C)NC[C@H](O)c1cc(O)cc(O)c1
8%: max response [11, 18]
4.68%: max response [11, 19]
inactive: activity change, negative = inhibition ([1]; at 17.2 µM (top of the series)) -14.7% | activity change, negative = inhibition ([1]; at 38 µM (top of the series)) -8.4% | Potency [2] | activity change, negative = inhibition ([3]; at 17.2 µM (top of the series)) -10.3% | activity change, negative = inhibition ([3]; at 38 µM (top of the series)) 0.832% | activity, negative = inhibition ([4]; at 17.2 µM (top of the series)) -0.828% | activity, negative = inhibition ([4]; at 38 µM (top of the series)) 3.91% | Potency [5] | Potency [6] | outcome [7] | outcome [8] | outcome [9] | outcome [10] | activity change, negative = inhibition [11] -2.66% | outcome [15] | outcome [16] | activity, negative = inhibition ([17]; parasite line A) -9.2% | activity, negative = inhibition ([17]; parasite line B) -17.1% | Potency (AS120) | Potency (CP250)
